Experimental data taken from article PMC7862700, “An all-to-all approach to the identification of sequence-specific readers for epigenetic DNA modifications on cytosine”.

Columns and labels:
Assay in all cases: DAPPL (digital affinity profiling via proximity ligation, sequencing); 10 mM Tris-HCl pH 7.5, 50 mM NaCl, 1 mM DTT, 4% glycerol, room temperature, 30 min; GST-TFs on glutathione beads, 16-mer random dsDNA library, 0.1% formaldehyde crosslink after washing; high values mean tight binding
[1] = target: T1, FEV (Homo sapiens, UniProt Q99581 1-238); conditions: protein: recombinant; tags: N-terminal GST; dsDNA, one strand shown
T1 sequence: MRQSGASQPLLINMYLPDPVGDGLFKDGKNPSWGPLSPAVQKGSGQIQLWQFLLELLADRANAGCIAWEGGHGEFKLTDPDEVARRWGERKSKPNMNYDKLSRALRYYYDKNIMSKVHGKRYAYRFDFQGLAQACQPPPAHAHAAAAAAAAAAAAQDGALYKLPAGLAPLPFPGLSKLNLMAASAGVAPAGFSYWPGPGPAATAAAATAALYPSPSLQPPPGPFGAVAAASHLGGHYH
Summary of the method: (§1)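 Binding signal is each hexamer's read frequency for a factor divided by its frequency in the tag-only sample. The factors were GST-fused human transcription factors from yeast, captured on glutathione beads, DNA-barcoded and pooled with that sample. Pools were incubated with 200 nmole of a random double-stranded 16-mer DNA library in Tris/NaCl/DTT/glycerol buffer at room temperature for 30 min, then washed, crosslinked with 0.1% formaldehyde, proximity-ligated with BsaI/T4 ligase (1 h, 37 °C), PCR-amplified and sequenced on an Illumina NextSeq500.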

[2] = target: ETV5 (Homo sapiens, UniProt P41161 1-510); conditions: protein: recombinant; tags: N-terminal GST; dsDNA, one strand shown
Summary of the method: as §1

[3] = target: HSF1 (Homo sapiens, UniProt Q00613 1-529); conditions: protein: recombinant; tags: N-terminal GST; chain copies: 3; dsDNA, one strand shown
Summary of the method: as §1

[4] = target: T2, SPIC (Homo sapiens, UniProt Q8N5J4 1-248); conditions: protein: recombinant; tags: N-terminal GST; dsDNA, one strand shown
T2 sequence: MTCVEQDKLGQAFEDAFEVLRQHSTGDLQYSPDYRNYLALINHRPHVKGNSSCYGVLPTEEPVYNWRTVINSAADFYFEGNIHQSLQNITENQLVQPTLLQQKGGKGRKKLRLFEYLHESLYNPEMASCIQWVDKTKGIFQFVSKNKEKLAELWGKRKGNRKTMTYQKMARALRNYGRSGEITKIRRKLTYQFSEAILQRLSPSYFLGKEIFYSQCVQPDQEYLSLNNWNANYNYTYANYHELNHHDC
Summary of the method: as §1

[5] = target: ELF4 (Homo sapiens, UniProt Q99607 1-663); conditions: protein: recombinant; tags: N-terminal GST; dsDNA, one strand shown
Summary of the method: as §1

[6] = target: T3, ELK4 (Homo sapiens, UniProt P28324-2 1-405); conditions: protein: recombinant; tags: N-terminal GST; dsDNA, one strand shown
T3 sequence: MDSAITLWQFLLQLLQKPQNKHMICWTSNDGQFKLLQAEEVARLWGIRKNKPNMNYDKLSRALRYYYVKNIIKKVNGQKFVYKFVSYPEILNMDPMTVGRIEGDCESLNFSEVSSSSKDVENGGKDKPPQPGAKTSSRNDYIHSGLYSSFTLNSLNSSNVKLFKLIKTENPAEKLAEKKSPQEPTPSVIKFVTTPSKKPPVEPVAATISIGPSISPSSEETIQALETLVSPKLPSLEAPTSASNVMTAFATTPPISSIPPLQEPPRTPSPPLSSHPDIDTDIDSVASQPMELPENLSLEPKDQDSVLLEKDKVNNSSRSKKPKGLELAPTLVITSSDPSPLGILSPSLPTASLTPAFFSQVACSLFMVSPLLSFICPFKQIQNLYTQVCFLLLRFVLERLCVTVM
Summary of the method: as §1

[7] = target: T4, ETV2 (Homo sapiens, UniProt O00321 1-342); conditions: protein: recombinant; tags: N-terminal GST; dsDNA, one strand shown
T4 sequence: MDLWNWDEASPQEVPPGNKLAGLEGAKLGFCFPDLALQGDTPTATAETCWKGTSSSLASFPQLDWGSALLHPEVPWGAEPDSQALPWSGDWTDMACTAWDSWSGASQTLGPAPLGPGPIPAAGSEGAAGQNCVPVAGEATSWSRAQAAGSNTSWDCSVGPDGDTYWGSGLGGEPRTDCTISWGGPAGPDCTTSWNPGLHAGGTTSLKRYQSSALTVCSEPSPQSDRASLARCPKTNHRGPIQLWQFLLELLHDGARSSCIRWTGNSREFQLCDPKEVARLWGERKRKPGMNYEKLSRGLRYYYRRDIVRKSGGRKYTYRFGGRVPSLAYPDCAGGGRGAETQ
Summary of the method: as §1

[8] = target: T5, ELF3 (Homo sapiens, UniProt P78545 1-371); conditions: protein: recombinant; tags: N-terminal GST; dsDNA, one strand shown
T5 sequence: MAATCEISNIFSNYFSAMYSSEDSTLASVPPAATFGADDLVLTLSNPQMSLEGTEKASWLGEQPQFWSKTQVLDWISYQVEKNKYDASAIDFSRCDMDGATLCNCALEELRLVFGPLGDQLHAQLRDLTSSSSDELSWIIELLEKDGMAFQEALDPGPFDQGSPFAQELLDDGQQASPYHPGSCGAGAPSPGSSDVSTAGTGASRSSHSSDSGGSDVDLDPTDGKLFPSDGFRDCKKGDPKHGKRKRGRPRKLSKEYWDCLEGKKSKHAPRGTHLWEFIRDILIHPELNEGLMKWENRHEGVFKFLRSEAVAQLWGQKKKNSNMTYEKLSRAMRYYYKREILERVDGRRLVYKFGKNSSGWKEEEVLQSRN
Summary of the method: as §1

[9] = target: CRX (Homo sapiens, UniProt O43186 1-299); conditions: protein: recombinant; tags: N-terminal GST; dsDNA, one strand shown
Summary of the method: as §1

[10] = target: ETV1 (Homo sapiens, UniProt P50549 1-477); conditions: protein: recombinant; tags: N-terminal GST; dsDNA, one strand shown
Summary of the method: as §1

HSF1, sequence (Q00613 whole entry): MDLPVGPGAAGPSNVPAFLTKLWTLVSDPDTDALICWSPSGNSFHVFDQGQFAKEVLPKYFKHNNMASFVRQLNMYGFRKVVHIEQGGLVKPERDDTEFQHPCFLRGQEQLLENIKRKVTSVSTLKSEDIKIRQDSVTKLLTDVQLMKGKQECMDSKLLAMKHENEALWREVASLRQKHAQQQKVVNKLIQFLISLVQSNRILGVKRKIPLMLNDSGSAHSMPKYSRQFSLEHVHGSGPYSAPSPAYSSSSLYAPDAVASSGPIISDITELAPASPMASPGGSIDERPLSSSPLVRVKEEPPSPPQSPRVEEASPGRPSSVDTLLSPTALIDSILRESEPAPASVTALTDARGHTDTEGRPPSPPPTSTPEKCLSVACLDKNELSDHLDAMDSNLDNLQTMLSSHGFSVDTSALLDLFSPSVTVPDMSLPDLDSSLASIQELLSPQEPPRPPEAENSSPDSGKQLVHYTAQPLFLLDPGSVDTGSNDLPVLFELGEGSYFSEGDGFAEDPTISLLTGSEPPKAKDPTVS
ETV1, sequence (P50549 whole entry): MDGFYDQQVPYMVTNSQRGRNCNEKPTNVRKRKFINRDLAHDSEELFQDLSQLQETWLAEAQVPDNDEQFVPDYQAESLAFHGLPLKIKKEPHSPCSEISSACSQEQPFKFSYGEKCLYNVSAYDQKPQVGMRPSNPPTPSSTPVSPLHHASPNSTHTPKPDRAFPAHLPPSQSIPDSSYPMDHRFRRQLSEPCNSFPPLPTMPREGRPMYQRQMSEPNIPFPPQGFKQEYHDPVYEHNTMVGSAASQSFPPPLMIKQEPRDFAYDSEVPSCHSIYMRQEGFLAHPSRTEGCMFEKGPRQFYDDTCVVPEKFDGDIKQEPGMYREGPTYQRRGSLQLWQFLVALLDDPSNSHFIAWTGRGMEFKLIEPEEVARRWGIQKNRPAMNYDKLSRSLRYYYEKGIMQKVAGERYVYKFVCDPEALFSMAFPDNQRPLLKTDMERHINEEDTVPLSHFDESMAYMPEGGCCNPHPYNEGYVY
CRX, sequence (O43186 whole entry): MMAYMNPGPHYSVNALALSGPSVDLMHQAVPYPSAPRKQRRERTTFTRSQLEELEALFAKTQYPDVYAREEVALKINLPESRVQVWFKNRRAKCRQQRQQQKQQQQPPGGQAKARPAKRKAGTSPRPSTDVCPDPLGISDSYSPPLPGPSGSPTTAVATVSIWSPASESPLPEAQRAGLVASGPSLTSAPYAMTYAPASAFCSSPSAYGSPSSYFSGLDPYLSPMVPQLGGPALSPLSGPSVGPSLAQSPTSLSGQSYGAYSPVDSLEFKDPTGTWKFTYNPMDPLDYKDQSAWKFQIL
ELF4, sequence (Q99607 whole entry): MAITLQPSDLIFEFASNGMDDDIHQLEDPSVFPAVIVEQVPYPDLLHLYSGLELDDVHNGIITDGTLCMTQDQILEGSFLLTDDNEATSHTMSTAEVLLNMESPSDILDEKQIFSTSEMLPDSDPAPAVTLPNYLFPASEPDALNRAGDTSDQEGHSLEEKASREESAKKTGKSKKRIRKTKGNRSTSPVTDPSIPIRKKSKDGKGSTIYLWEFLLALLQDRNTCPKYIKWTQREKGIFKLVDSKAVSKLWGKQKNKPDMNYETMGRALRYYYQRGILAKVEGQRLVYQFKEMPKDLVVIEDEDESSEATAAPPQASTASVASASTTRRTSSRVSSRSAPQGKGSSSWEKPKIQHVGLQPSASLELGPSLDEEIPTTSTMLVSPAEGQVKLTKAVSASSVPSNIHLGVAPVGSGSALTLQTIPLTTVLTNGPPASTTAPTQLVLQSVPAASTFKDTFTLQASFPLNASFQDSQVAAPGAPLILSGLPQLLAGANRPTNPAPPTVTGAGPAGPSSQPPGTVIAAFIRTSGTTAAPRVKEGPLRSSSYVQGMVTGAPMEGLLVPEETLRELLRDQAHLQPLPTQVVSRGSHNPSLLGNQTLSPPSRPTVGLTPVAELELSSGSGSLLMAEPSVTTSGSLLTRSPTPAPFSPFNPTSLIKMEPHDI
ETV5, sequence (P41161 whole entry): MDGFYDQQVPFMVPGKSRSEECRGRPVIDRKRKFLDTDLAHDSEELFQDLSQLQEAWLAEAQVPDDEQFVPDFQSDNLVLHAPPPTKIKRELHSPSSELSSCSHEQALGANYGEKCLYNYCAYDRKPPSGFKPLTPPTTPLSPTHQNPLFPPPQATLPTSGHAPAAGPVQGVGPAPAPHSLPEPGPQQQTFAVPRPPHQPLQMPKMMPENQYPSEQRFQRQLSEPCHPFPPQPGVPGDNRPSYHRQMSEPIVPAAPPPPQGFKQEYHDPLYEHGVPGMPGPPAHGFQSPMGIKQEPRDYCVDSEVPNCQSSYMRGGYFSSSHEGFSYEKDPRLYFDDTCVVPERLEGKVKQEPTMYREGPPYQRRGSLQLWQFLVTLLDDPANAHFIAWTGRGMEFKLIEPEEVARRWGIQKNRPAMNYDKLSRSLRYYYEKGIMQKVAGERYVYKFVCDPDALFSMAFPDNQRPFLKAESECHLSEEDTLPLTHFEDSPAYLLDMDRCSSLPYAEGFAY

Sequence | binding signal [1] | binding signal [2] | binding signal [3] | binding signal [4] | binding signal [5] | binding signal [6] | binding signal [7] | binding signal [8] | binding signal [9] | binding signal [10]
CCCGGA | 2.77 fold enrichment (6-mer frequency, TF over GST control) | 3.14 fold enrichment (6-mer frequency, TF over GST control) | 1.14 fold enrichment (6-mer frequency, TF over GST control) | 2.52 fold enrichment (6-mer frequency, TF over GST control) | 2.6 fold enrichment (6-mer frequency, TF over GST control) | 2.16 fold enrichment (6-mer frequency, TF over GST control) | 2.55 fold enrichment (6-mer frequency, TF over GST control) | 2.88 fold enrichment (6-mer frequency, TF over GST control) | 1.03 fold enrichment (6-mer frequency, TF over GST control) | 2.98 fold enrichment (6-mer frequency, TF over GST control)
TCTCGC | 1.64 fold enrichment (6-mer frequency, TF over GST control) | 1.6 fold enrichment (6-mer frequency, TF over GST control) | 2.5 fold enrichment (6-mer frequency, TF over GST control) | 1.4 fold enrichment (6-mer frequency, TF over GST control) | 1.75 fold enrichment (6-mer frequency, TF over GST control) | 1.76 fold enrichment (6-mer frequency, TF over GST control) | 1.96 fold enrichment (6-mer frequency, TF over GST control) | 1.88 fold enrichment (6-mer frequency, TF over GST control) | 1.84 fold enrichment (6-mer frequency, TF over GST control) | 1.75 fold enrichment (6-mer frequency, TF over GST control)
TTCGAG | 1.21 fold enrichment (6-mer frequency, TF over GST control) | 1.28 fold enrichment (6-mer frequency, TF over GST control) | 4.43 fold enrichment (6-mer frequency, TF over GST control) | 1.13 fold enrichment (6-mer frequency, TF over GST control) | 1.29 fold enrichment (6-mer frequency, TF over GST control) | 1.26 fold enrichment (6-mer frequency, TF over GST control) | 1.14 fold enrichment (6-mer frequency, TF over GST control) | 1.25 fold enrichment (6-mer frequency, TF over GST control) | 1.96 fold enrichment (6-mer frequency, TF over GST control) | 1.37 fold enrichment (6-mer frequency, TF over GST control)
ATGCCC | 1.34 fold enrichment (6-mer frequency, TF over GST control) | 1.28 fold enrichment (6-mer frequency, TF over GST control) | 1.19 fold enrichment (6-mer frequency, TF over GST control) | 1.54 fold enrichment (6-mer frequency, TF over GST control) | 1.33 fold enrichment (6-mer frequency, TF over GST control) | 1.36 fold enrichment (6-mer frequency, TF over GST control) | 1.26 fold enrichment (6-mer frequency, TF over GST control) | 1.34 fold enrichment (6-mer frequency, TF over GST control) | 1.12 fold enrichment (6-mer frequency, TF over GST control) | 1.31 fold enrichment (6-mer frequency, TF over GST control)
ACCCGC | 1.24 fold enrichment (6-mer frequency, TF over GST control) | 1.24 fold enrichment (6-mer frequency, TF over GST control) | 1.13 fold enrichment (6-mer frequency, TF over GST control) | 1.16 fold enrichment (6-mer frequency, TF over GST control) | 1.35 fold enrichment (6-mer frequency, TF over GST control) | 1.39 fold enrichment (6-mer frequency, TF over GST control) | 1.24 fold enrichment (6-mer frequency, TF over GST control) | 1.15 fold enrichment (6-mer frequency, TF over GST control) | 1.1 fold enrichment (6-mer frequency, TF over GST control) | 1.27 fold enrichment (6-mer frequency, TF over GST control)
TATCAG | 1.07 fold enrichment (6-mer frequency, TF over GST control) | 1.14 fold enrichment (6-mer frequency, TF over GST control) | 1.11 fold enrichment (6-mer frequency, TF over GST control) | 1.03 fold enrichment (6-mer frequency, TF over GST control) | 1.18 fold enrichment (6-mer frequency, TF over GST control) | 1.35 fold enrichment (6-mer frequency, TF over GST control) | 1.01 fold enrichment (6-mer frequency, TF over GST control) | 1.09 fold enrichment (6-mer frequency, TF over GST control) | 1.47 fold enrichment (6-mer frequency, TF over GST control) | 1.14 fold enrichment (6-mer frequency, TF over GST control)
GCAAAT | 1.08 fold enrichment (6-mer frequency, TF over GST control) | 1.1 fold enrichment (6-mer frequency, TF over GST control) | 1.08 fold enrichment (6-mer frequency, TF over GST control) | 1.17 fold enrichment (6-mer frequency, TF over GST control) | 1.04 fold enrichment (6-mer frequency, TF over GST control) | 1.02 fold enrichment (6-mer frequency, TF over GST control) | 1.06 fold enrichment (6-mer frequency, TF over GST control) | 1.17 fold enrichment (6-mer frequency, TF over GST control) | 1.08 fold enrichment (6-mer frequency, TF over GST control) | 1.11 fold enrichment (6-mer frequency, TF over GST control)
